This is part of a sample that, as a whole, favours compounds with a hit. Of some 83,000 tested, about 20% had one in any assay.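 Single-concentration screen, 48 h exposure, 96-well plates. Endpoint: percent growth. Below 10 = active.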 Calls of active or inactive are those of the source.
What was measured:
Test in all cases: NCI-60 one-dose screen, 48 h (100 = growth as untreated, 0 = no growth, -100 = all killed)
Details in all cases: 10 µM
[1] = system: SK-MEL-2 melanoma
[2] = system: EKVX NSCLC
[3] = system: SN12C renal
[4] = system: UO-31 renal
[5] = system: TK-10 renal
[6] = system: ACHN renal
[7] = system: CAKI-1 renal
[8] = system: A498 renal
[9] = system: CCRF-CEM leukemia
[10] = system: MOLT-4 leukemia

| Compound | growth [1] | growth [2] | growth [3] | growth [4] | growth [5] | growth [6] | growth [7] | growth [8] | growth [9] | growth [10] |
| --- | --- | --- | --- | --- | --- | --- | --- | --- | --- | --- |
| C=C(C)[C@@H]1CC[C@]2(C(=O)OC)CC[C@]3(C)[C@H](CC[C@@H]4[C@@]5(C)CC[C@H](N)C(C)(C)[C@@H]5CC[C@]43C)[C@@H]12 | -75.3% (active) | -95.7% (active) | -92.8% (active) | -100% (active) | -87.8% (active) | -100% (active) | -99.9% (active) | -91.6% (active) | -52.3% (active) |  |
| O=S(=O)(c1ccc(Cl)cc1)c1nc(-c2ccccc2)oc1S(=O)(=O)c1ccc(Cl)cc1 | 96.7% (inactive) | 92.1% (inactive) | 89.5% (inactive) | 64.4% (inactive) | 97.8% (inactive) | 91.9% (inactive) | 85.8% (inactive) | 122% (inactive) | -28.1% (active) |  |
| O=C(NCCCCC(c1ccc(F)cc1)c1ccc(F)cc1)NCCCc1cccnc1 | -1.41% (active) | 27.4% (inactive) | 23.9% (inactive) | 26.2% (inactive) | 46.2% (inactive) | 37.5% (inactive) | 29.8% (inactive) | 84.2% (inactive) | -25.4% (active) |  |
| CC1(C)CC[C@]23CC[C@]4(C)[C@H](CC[C@@H]5[C@@]6(C)CC[C@H](N)C(C)(C)[C@@H]6CC[C@]54C)[C@H]2[C@H]1OC3=O | -77.2% (active) | -95.4% (active) | -96% (active) | -96.7% (active) | -90.1% (active) | -100% (active) | -98.2% (active) | -90.3% (active) | -32.4% (active) |  |
| O=C(CS(=O)(=O)c1oc(-c2ccc(Cl)cc2)nc1S(=O)(=O)c1ccccc1)N1CCCC1 | 82.8% (inactive) | 74.9% (inactive) | -26.2% (active) | -100% (active) | -94.5% (active) | -100% (active) | -98.7% (active) | 110% (inactive) | -45% (active) |  |
| CC(=O)Nc1nc(-c2ccc(N3CCN(C)CC3)c(NS(=O)(=O)c3ccc(C(F)(F)F)cc3)c2)cs1 | 7.74% (active) | 72.2% (inactive) | 13.7% (inactive) | 24.9% (inactive) | 10.8% (inactive) | 5.92% (active) | 13.5% (inactive) | 52.3% (inactive) | -13.4% (active) |  |
| CCN1CCN(c2ccc(NC(=O)Nc3ccc(-c4cc(C(=O)NC(C)C)c5ncccc5n4)cc3)cc2C(F)(F)F)CC1 | -71% (active) | -91.5% (active) | -94.3% (active) | -94.5% (active) | -92.7% (active) | -93.1% (active) | -95.2% (active) | -99.1% (active) | -44.5% (active) |  |
| O=C(Nc1ccc(OCc2ccccc2)cc1)Nc1ccc(Cl)c(C(F)(F)F)c1 | -40.2% (active) | 5.04% (active) | 2.86% (active) | -1.46% (active) | 21% (inactive) | 0.776% (active) | 3.68% (active) | -15.1% (active) | -23.4% (active) |  |
| CCN1CCN(c2ccc(NC(=O)Nc3ccc4c(c3F)CCN4c3ccnc(C(=O)NC)c3)cc2C(F)(F)F)CC1 | 99.6% (inactive) | -76.9% (active) | 104% (inactive) | 85.3% (inactive) | 118% (inactive) | 54.9% (inactive) | -87.9% (active) | 142% (inactive) | -42.3% (active) |  |
| O=C(Nc1ccc(OCC(=O)c2ccccc2)cc1)Nc1ccc(Cl)c(C(F)(F)F)c1 | -53.7% (active) | 17.2% (inactive) | 24.9% (inactive) | 17.6% (inactive) | 49.2% (inactive) | 18.1% (inactive) | 20.2% (inactive) | 17.1% (inactive) | 9.86% (active) |  |
| CCN1CCN(c2ccc(NC(=O)Nc3ccc(-c4cc(C(=O)NC)c5ncccc5n4)cc3)cc2C(F)(F)F)CC1 | -72.8% (active) | -100% (active) | -96.5% (active) | -100% (active) | -98.9% (active) | -100% (active) | -100% (active) | -98.4% (active) | -52.5% (active) |  |
| CC[C@@]1(O)C(=O)OCc2c1cc1n(c2=O)Cc2c-1nc1cc(F)c(C)c3c1c2[C@@H](N)CC3 | -29.2% (active) | 15.4% (inactive) | 1.83% (active) | -82.4% (active) | 6.02% (active) | -57.8% (active) | -22.9% (active) | -89.6% (active) | 13.4% (inactive) |  |
| O=C(Nc1ccncc1)c1ccc(-n2c(=O)[nH]c3ccccc3c2=O)cc1 | 91.9% (inactive) | 94.2% (inactive) | 90.5% (inactive) | 87.3% (inactive) | 103% (inactive) | 96.2% (inactive) | 87.3% (inactive) | 114% (inactive) | -31.5% (active) |  |
| CCC(C)S(=O)(=O)c1oc(-c2ccc(C)cc2)nc1S(=O)(=O)c1ccccc1 (stereo unspecified) | -94.9% (active) | -61% (active) | -85.6% (active) | -100% (active) | -99.5% (active) | -100% (active) | -100% (active) | 109% (inactive) | -46% (active) |  |
| CC(=O)Nc1nc(-c2ccc(N3CCN(C)CC3)c(NS(=O)(=O)c3cccc4c(N(C)C)cccc34)c2)cs1 | 65.3% (inactive) | 69.9% (inactive) | 75.6% (inactive) | 60% (inactive) | 84.3% (inactive) | 60.7% (inactive) | 66.5% (inactive) | 117% (inactive) | 8.38% (active) |  |
| Cc1ccc(C(C)C)cc1NC(=O)c1ccccc1N(C)C | 86.8% (inactive) | 81.1% (inactive) | 88.1% (inactive) | 76.4% (inactive) | 90.2% (inactive) | 88.4% (inactive) | 70.6% (inactive) | 100% (inactive) | 80.1% (inactive) |  |
| CC(C)NC(=O)c1cc(-c2ccc(NC(=O)Nc3ccc(N4CCN(C)CC4)c(C(F)(F)F)c3)cc2)nc2cccnc12 | -81.9% (active) | -92.4% (active) | -92.9% (active) | -97.4% (active) | -93.6% (active) | -100% (active) | -93.6% (active) | -97.7% (active) | -43.6% (active) |  |
| COc1ccc(-c2nc(S(=O)(=O)c3ccccc3)c(S(C)(=O)=O)o2)cc1 | 69.7% (inactive) | 94.1% (inactive) | -63.7% (active) | -100% (active) | -99.3% (active) | -100% (active) | -94.2% (active) | 113% (inactive) | -46.7% (active) |  |
| Cc1cc(C)nc(SCC(=O)Nc2ccc(S(N)(=O)=O)cc2)n1 | 103% (inactive) | 99.8% (inactive) | 105% (inactive) | 87.1% (inactive) | 102% (inactive) | 101% (inactive) | 96.5% (inactive) | 123% (inactive) | 97.1% (inactive) |  |
| O/N=C(\CSc1nnc(-c2c[nH]c3ccccc23)n1-c1ccccc1)c1ccc(Br)cc1 | -66.3% (active) | -63.3% (active) | -77.2% (active) | 3.58% (active) | -82.8% (active) | -83.5% (active) | -94.3% (active) | 62.2% (inactive) | -6.14% (active) | -19.2% (active) |
| C#CCNC(=O)CCC(=O)OC[C@]12CC[C@@H](C(=C)C)[C@@H]1C1CC[C@@H]3[C@@]4(C)CCCNC(C)(C)[C@@H]4CC[C@@]3(C)[C@]1(C)CC2 (stereo partly specified) | -66.1% (active) | 2.91% (active) | 19.2% (inactive) | 33.5% (inactive) | 11.6% (inactive) | 26.6% (inactive) | 17.3% (inactive) | 68.5% (inactive) | -13.2% (active) | -3.06% (active) |
| CC(=O)Nc1ccc(-c2cn(-c3cccc(C(=O)Nc4cc(CN5CCOCC5)cc(C(F)(F)F)c4)c3)nn2)cn1 | -84.6% (active) | -88.1% (active) | -93.2% (active) | -93.5% (active) | -99.3% (active) | -100% (active) | -91.9% (active) | -95.5% (active) | -5.47% (active) | -22.2% (active) |
| CCOC(=O)c1sc(N/N=C(\C)c2ccc3c(c2)Nc2ccccc2S3)nc1C | 10.7% (inactive) | 26.1% (inactive) | 51.3% (inactive) | 29.4% (inactive) | 36.8% (inactive) | 16.9% (inactive) | 32.2% (inactive) | 30.6% (inactive) | 32.4% (inactive) | 14.8% (inactive) |
| COc1ccc2c3nc4cc(C)c(C)cc4nc3n(CCN(C)C)c2c1 | -4.58% (active) | 12.6% (inactive) | -15.6% (active) | -67.2% (active) | 15.6% (inactive) | -64% (active) | -67.5% (active) | 65.4% (inactive) | 20.1% (inactive) | 4.84% (active) |
| O=C1N/C(=N\c2nccs2)S/C1=C\c1cccs1 | 40.7% (inactive) | 19% (inactive) | 45.8% (inactive) | 20.8% (inactive) | 55.2% (inactive) | 17.1% (inactive) | 20.2% (inactive) | 73.2% (inactive) | 19.1% (inactive) | 17% (inactive) |
| O=C(Nc1nc2ccc([N+](=O)[O-])cc2s1)Nc1cc(Cl)ccc1I | -62.1% (active) | -23.7% (active) | -16.8% (active) | -18.3% (active) | -4.54% (active) | -3.53% (active) | -24.7% (active) | -16.8% (active) | -36.8% (active) | -44.6% (active) |
| CN1C(=O)N(C)C2SC(N/N=C/c3ccccc3)=NC21 (stereo unspecified) | 73.3% (inactive) | 90.7% (inactive) | 81.5% (inactive) | 65.4% (inactive) | 87.4% (inactive) | 96.3% (inactive) | 72.5% (inactive) | 81.7% (inactive) | 78.4% (inactive) | 54.9% (inactive) |
| CC(=O)Oc1ccccc1C(=O)Oc1ccc(C(=O)/C=C/c2ccncc2)cc1 | 108% (inactive) | 80.6% (inactive) | 18.6% (inactive) | 38.7% (inactive) | 91.6% (inactive) | 56% (inactive) | 59.7% (inactive) | 84% (inactive) | 43.6% (inactive) | 40.1% (inactive) |
